# NS1 function inh: qHTS Assay for Inhibitors of Influenza NS1 Protein Function. Potency, µM (doses to about 46.1 µM), inactives show top-dose activity, positive = more growth. actives 0.4% (n = 270,000). AID 2326, 2010; calls by dose curve; note: potency is the fitted concentration of half-maximal effect; actives are rising curves; nearly all actives have a fitted effect of over 50% in size
#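 Recovery from NS1-induced slow growth read by OD600 in budding yeast switched to galactose assay medium (pH 6.0, -URA) at 1:100 dilution. Compound 23 nl per well; the matching strain lacking NS1 serves as control.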
# FBPA Giardia inh: qHTS Assay for Inhibitors of Fructose-1,6-bisphosphate Aldolase from Giardia Lamblia. A8B2U2. purified Giardia FBPA. Potency, µM (highest dose often 59.6 µM), for the others: at the highest dose activity, negative = inhibition, most hits filed as inhibitors. actives 0.71% (n = 290,000); note: potency is the fitted concentration of half-maximal effect; % is set by controls: 0 for no effect and ±100 for the full control effect; nearly all actives have a fitted effect of over 55% in size
# Target sequence (A8B2U2 whole entry, looked up): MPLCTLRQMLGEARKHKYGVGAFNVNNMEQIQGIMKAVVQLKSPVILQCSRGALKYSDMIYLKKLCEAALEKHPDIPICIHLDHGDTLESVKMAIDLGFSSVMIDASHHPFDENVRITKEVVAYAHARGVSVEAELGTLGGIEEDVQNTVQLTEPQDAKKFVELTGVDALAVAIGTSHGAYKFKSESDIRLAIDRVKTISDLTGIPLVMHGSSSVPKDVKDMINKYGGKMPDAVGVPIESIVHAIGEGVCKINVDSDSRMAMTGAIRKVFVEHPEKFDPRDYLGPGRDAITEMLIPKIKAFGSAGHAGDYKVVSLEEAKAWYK
#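 40 nM FBPA preincubated 10 min at RT with compound (up to 57.5 uM final), then substrate plus GAPDH/TPI/NAD/arsenate coupling and diaphorase/resazurin added. Fluorescence read after 20 min at RT, 525/598 nm.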
# Pf growth 48h: Primary qHTS for delayed death inhibitors of the malarial parasite plastid, 48 hour incubation; P. falciparum luciferase growth in erythrocytes, 48 h; Potency, µM (titrated, usually from 28.7 µM), for inactives: at the highest dose activity change, negative = inhibition, actives largely listed as inhibitors; actives 5.9% (n = 310,000); AID 504832, 2011; note: potency is the fitted concentration of half-maximal effect; % is set by controls: 0 for no effect and ±100 for the full control effect
#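 First compound was added to culture medium, then infected red cells at 0.1% parasitemia and 2% hematocrit (final). After incubation at 37 C under 5% CO2, luciferase detection reagent was dispensed and light output recorded.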
# Pf growth 96h: Primary qHTS for delayed death inhibitors of the malarial parasite plastid, 96 hour incubation; P. falciparum luciferase reporter growth, 96 h; Potency, µM (series often up to 28.7 µM), without a hit: top-dose activity change, negative = inhibition, actives largely listed as inhibitors; actives 6.9% (n = 320,000); note: potency is the fitted concentration of half-maximal effect; % is set by controls: 0 for no effect and ±100 for the full control effect
#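 P. falciparum expressing integrated firefly luciferase, in erythrocytes at 2% hematocrit, 0.05% parasitemia, incubated with compounds 96 h at 37 C, 5% CO2. Growth inhibition read as loss of luminescence; two-generation exposure targets delayed-death apicoplast inhibitors.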
# CHX counter: Cycloheximide Counterscreen for Small Molecule Inhibitors of Shiga Toxin. actives 12% (n = 300,000). max response, %. cell reporter, cycloheximide protein synthesis inhibition counterscreen; in the data active = max response mostly above about 13%, no sharp cut-off; inactive = mostly below about 14%; note: read at 38.3 µM for the half of the compounds with a filed dose; 0% is about no effect
# Shiga toxin inh: A qHTS for Small Molecule Inhibitors of Shiga Toxin | inhibition, % at 38.7 µM | actives 9.2% (n = 290,000) | Vero cells, Shiga toxin protein synthesis inhibition reporter; in the data active = inhibition mostly above about 28%, no sharp cut-off; inactive = mostly below about 43%; note: 0% is about no effect
# Numbers without * were called inactive; u = inconclusive; x = no result given; [ ] = dose if it differs, or a comment. Compounds with a hit are over-represented: about 21% of the library has one in this group of screens. Unless noted, calls come from the whole dose curve; as a rule, active = well fitted curve in the direction sought with a large enough effect; inconclusive = small, poorly fitted or top-dose-only effect, or another doubt; inactive = no such curve, though single readings can be large; an effect the other way counts as inactive or inconclusive.
SMILES,NS1 function inh,FBPA Giardia inh,Pf growth 48h,Pf growth 96h,CHX counter,Shiga toxin inh
COc1ccc(Cl)cc1Nc1nc(-c2sc(NC(=O)c3ccccc3)nc2C)cs1,20%,-5%,1.9µM*,2.9µM*,7,30
Cc1ccncc1C(=O)O,x,2%,x,x,-2,-6
CCCN1CCC(=NNC(=O)c2ccc(Br)o2)CC1,-19%,-10%,21%,52%,41*,70*
CC1CCCCN1C(=O)CCC(=O)Nc1nnc(C2CCCCC2)s1 (centres undefined),1%,x,u,u,8,1
OCC1OC(Oc2c[nH]c3ccccc23)C(O)C(O)C1O (centres undefined),x,x,u,15%,x,x
COc1cccc(NC(=S)N(CCc2nc3cc(C)c(C)cc3[nH]2)Cc2cccnc2)c1,0%,-1%,u,12µM*,-1,-7
COCC(=O)Nc1ccccc1-c1ccccc1,x,3%,7%,41%,-1,-8
CCCNC(=O)N1[C@H]2CC[C@@H]1C(C(=O)OC)=C(c1ccc3ccccc3c1)C2,x,x,u,-10%,x,x
O=c1cc(N=Nc2ccc(Cl)cc2)[nH]c(=O)[nH]1,-66%,u,-9%,u,-2,-11
O=C(COC(=O)c1ccc(NS(=O)(=O)c2ccc(F)c(F)c2)cc1)NCC1CCCO1 (centres undefined),x,10%,9%,13%,1,-6
CS(=O)(=O)N1CCC2(CC1)CN(C(=O)Nc1ccccc1)C2,x,6%,x,x,x,x
COc1cc2nccc(Oc3ccc(NC(=O)Nc4ccc(F)cc4F)c(F)c3)c2cc1OC,x,-1%,x,x,-11,-7
CC(C)(C)C1CC=C2C(C#N)=C(N)C(C#N)(C#N)C(c3cccs3)C2C1 (centres undefined),11%,u,x,u,-2,-6
Cc1ccc(C(=O)N2CC(C)OC(C)C2)cc1S(=O)(=O)N1CCCCC1 (centres undefined),x,x,u,-11%,x,x
COc1cccc(-c2csc(NC(=O)Nc3ccccc3)n2)c1,-1%,7%,9%[0.00184 µM],u,14*,57*
Cc1cccc(NC(=O)C2CCCN(S(=O)(=O)c3c(C)nn(C)c3C)C2)n1 (centres undefined),-2%,6%,-11%,12µM*,-2,-2
Cc1cccc(OCCNS(=O)(=O)c2ccc(Cl)cc2)c1,x,x,-9%,-16%,x,x
CCOC(=O)c1[nH]c2cc3c(cc2c1NC(=O)CN1CC(C)CC(C)C1)OCO3 (centres undefined),6%,2%,-2%,5.9µM*,2,45
CCc1ccccc1NC(=O)c1cc2sccc2n1C,-36%,1%,x,0%,49*,42*
Cn1c(=O)c(-c2ccccc2[N+](=O)[O-])c(Cl)c2ccccc21,-15%,-6%,32%,-36%,-4,-7
COc1cccc2cc(C(=O)NCc3ccco3)c(=O)oc12,1%,1%,11%,-15%,34*,74*
CCCn1c(-c2ccc(F)cc2)nc2c(NC(C)CCCN(CC)CC)nc(C)nc21 (centres undefined),x,1%,x,x,x,x
N#Cc1c(-c2ccc(Br)cc2)cc(-c2cccnc2)nc1N,-4%,0%,11%,39%,-3,11
COC(=O)C1=C(c2cccc(OCc3ccccc3)c2)C[C@@H]2CC[C@H]1N2C(=O)NCCN1CCOCC1,x,x,u,5.2µM*,x,x
Cc1ccc(SCC(=O)Nc2ccc(N3CCOCC3)cc2)cc1,1%,1%,8%,19%,-1,-1
SMILES,NS1 function inh,FBPA Giardia inh,Pf growth 48h,Pf growth 96h,CHX counter,Shiga toxin inh
Cc1nccn1Cc1ccc(Cl)nc1,x,-1%,10µM*,u,5,-10
COC(=O)/C(=N/Nc1ccccc1)N1CCCc2ccccc21,-5%,-24%,-11%,10µM*,6,-3
O=C(NNC(=O)C12CC3CC(CC(C3)C1)C2)[C@@H]1C[C@H]1c1ccccc1,x,6%,5%,u,26*,46*
Cc1c(NC(=O)CN2CCN(C(c3ccccc3)c3ccccc3)CC2)c(=O)n(-c2ccccc2)n1C,-8%,4%,10µM*,-9%,-1,-13
O=C(Cc1ccccc1)NCC(=O)N1CCN(c2ccccc2)CC1,14%,x,6%,-15%,-3,-5
CC1CCN(C(=O)CSc2nc(N)c3c4c(sc3n2)CN(C)CC4)CC1,12%,-7%,2.3µM*,0.83µM*,-6,-2
Cc1cc(-c2nnc(CCC(=O)N3CCN(Cc4cccc(F)c4)CC3)o2)c(C)o1,-2%,-3%,u,-28%,19*,42*
COC(=O)c1nnn(CC(=O)NC(=O)Nc2cccc(Cl)c2C)c1C(=O)OC,x,0%,24%,u,2,-4
CCCN=Cc1sc2ccc(OCC)cc2c1O,-86%,0%,75%,54%,41*,101*
Cc1nn(C(C)C)c(C)c1CN1CCCC(C(=O)c2cccc(OC(C)C)c2)C1 (centres undefined),3%,8%,u,12µM*,-3,-7
O=C1CCCC2=C1C(c1ccco1)Nc1ccc3ccccc3c12 (centres undefined),-18%,-28%,u,-5%,33*,45*
COCCn1c(=O)c(-c2cc(F)cc(F)c2)nc2cnc(Oc3ccc(OC)cc3)nc21,x,-6%,x,x,x,x
COc1ccc(C(=O)N2c3ccccc3C(=O)OC2c2ccc3c(c2)OCO3)cc1 (centres undefined),-57%,-22%,55%,x,20*,28
CC1CCN(C(=S)Nc2ccc(F)cc2)CC1,7%,0%,4%,0%,-2,17
CC1=CC(C)(C)N(S(=O)(=O)c2ccc(C)cc2)c2cc(C)ccc21,-103%,12%,x,9.3µM*,-1,14
COc1ccccc1C(=O)COC(=O)Cc1c[nH]c2ccccc12,x,x,13%,44%,x,x
COc1cc2c(cc1OC)CN(C(=O)C(CCSC)NS(=O)(=O)c1ccc(C)cc1)CC2 (centres undefined),-6%,14%,2%,u,-2,-4
CCN(Cc1ccc(OC)c(COC)c1)CC1CCCN(CCc2cccc(F)c2)C1 (centres undefined),6%,7%,10µM*,u,3,3
CC(C)CCN1C(N(C)C)=NC[C@@H]1C,x,x,-23%,-12%,x,x

# Screening results (PubChem)
